Several values for one entry are separate records, joined by “and”; a condition that tells them apart may be missing. Identical values can stand only once.
assay: qHTS profiling for inhibitors of Plasmodium falciparum (HB3) proliferation (AID 743324); settings: Plasmodium falciparum HB3 blood-stage proliferation; at 28.7 µM (top of the series);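 also: 100% = DMSO vehicle wells and 0% = artemisinin-treated control wells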
Outline: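 SYBR Green fluorescence (485 ex/535 em) of lysed cultures, incubated overnight at room temperature in the dark, quantifies parasite DNA. Infected erythrocytes at 0.3% parasitemia and 2.5% hematocrit were exposed 72 h; values normalized to DMSO and 0.29 uM artemisinin controls.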

Row | Structure (SMILES) | remaining proliferation (% of control), lower = more inhibition
1 | CCCCC/C=C\C/C=C\C/C=C\C/C=C\CCCC(=O)NC1CC1 | 3.08%
2 | CC(O)(CS(=O)(=O)c1ccc(F)cc1)C(=O)Nc1ccc(C#N)c(C(F)(F)F)c1 (centres undefined) | 70.9%
3 | Cc1sc2c(c1C)C(c1ccc(Cl)cc1)=N[C@@H](CC(=O)OC(C)(C)C)c1nnc(C)n1-2 | -1.43%
4 | O=C(O)C(=O)c1cn(Cc2ccccc2)c2ccc(-c3ccc(OC(F)(F)F)cc3)cc12 | 30.7%
5 | COC1(CS(=O)c2ccccc2)CCN(CCc2c[nH]c3ccc(F)cc23)CC1 (centres undefined) | 10%
6 | Cc1cc(SCc2sc(-c3ccc(C(F)(F)F)c(F)c3)nc2C)ccc1OCC(=O)O | 82.6%
7 | COc1cc([C@@H]2c3cc4c(cc3[C@H](O)[C@H]3COC(=O)[C@H]23)OCO4)cc(OC)c1OC | 5.53% and 99%
8 | Oc1cc(Cl)ccc1Oc1ccc(Cl)cc1Cl | 1.17%
9 | CNC(=O)c1ccc(N2C(=S)N(c3ccc(C#N)c(C(F)(F)F)c3)C(=O)C23CCC3)cc1F | 43.8%
10 | C[C@@H]1[C@@H](C(=O)C[C@H]2O[C@@H]3O[C@]4(C)CC[C@@H]5[C@H](C)CC[C@@H]([C@H]2C)[C@@]35OO4)O[C@@H]2O[C@]3(C)CC[C@H]4[C@H](C)CC[C@@H]1[C@@]24OO3 | 0.763%
11 | COc1ccc(C(=O)c2c(C)n(CCN3CCOCC3)c3ccccc23)cc1 | 94.6%
12 | C[C@@H]1[C@@H](CC(C[C@H]2O[C@@H]3O[C@]4(C)CC[C@@H]5[C@H](C)CC[C@@H]([C@H]2C)[C@@]35OO4)C[S+](=O)([O-])c2ccc(COC(=O)N(C)C)cc2)O[C@@H]2O[C@]3(C)CC[C@H]4[C@H](C)CC[C@@H]1[C@@]24OO3 (some centres undefined) | 0.323%
13 | CC1=C2C[C@@H]3[C@@H](CC=C4C[C@@H](O)CC[C@@]43C)[C@@H]2CC[C@]12O[C@H]1C[C@H](C)CN[C@H]1[C@H]2C | 5.81%
14 | CNC(=O)N1N=C(c2ccc(N)cc2)c2cc3c(cc2CC1C)OCO3 (centres undefined) | 83.9%
15 | COC[C@H]1OC(=O)c2coc3c2[C@@]1(C)C1=C(C3=O)C2CCC(=O)[C@@]2(C)C[C@H]1OC(C)=O (some centres undefined) | 74%
16 | CN(C)CCN(C)CCc1ccc(Cl)c(Cl)c1 | 36.8%

assay: qHTS profiling of the MIPE4 collection as inhibitors of Plasmodium falciparum (3D7) proliferation (AID 743344);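 also: scaled between DMSO vehicle wells and 0.29 µM artemisinin as full inhibition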; settings: P. falciparum 3D7 in erythrocytes, SYBR Green DNA fluorescence, 72 h; at 28.5 µM (top of the series) unless noted
Outline: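 Parasite DNA was quantified by SYBR Green I fluorescence (ex 485, em 535 nm) after overnight lysis in saponin/Triton buffer at room temperature. Cultures at 0.3% parasitemia and 2.5% hematocrit were first exposed to compound for 72 h at 37 C; signals were normalised to artemisinin (0.29 uM) and vehicle wells.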

Row | Structure (SMILES) | parasite growth, % of DMSO control
17 | Fc1ccc(C(OCCN2CCN(CCCc3ccccc3)CC2)c2ccc(F)cc2)cc1 | 5.99%
18 | C=C(C)[C@H]1Cc2c(ccc3c2O[C@@H]2COc4cc(OC)c(OC)cc4[C@@H]2C3=O)O1 | 86.6%
19 | CC(O)(CS(=O)(=O)c1ccc(F)cc1)C(=O)Nc1ccc(C#N)c(C(F)(F)F)c1 (centres undefined) | 61.4%
20 | Cc1sc2c(c1C)C(c1ccc(Cl)cc1)=N[C@@H](CC(=O)OC(C)(C)C)c1nnc(C)n1-2 | 16.3%
21 | O=C(O)C(=O)c1cn(Cc2ccccc2)c2ccc(-c3ccc(OC(F)(F)F)cc3)cc12 | 222%
22 | O=c1[nH]c2ccccc2n1CCCN1CCC(n2c(=O)[nH]c3cc(Cl)ccc32)CC1 | 26.8%
23 | COC1(CS(=O)c2ccccc2)CCN(CCc2c[nH]c3ccc(F)cc23)CC1 (centres undefined) | 36.7%
24 | Cc1cc(SCc2sc(-c3ccc(C(F)(F)F)c(F)c3)nc2C)ccc1OCC(=O)O | 66.7%
25 | COc1cc([C@@H]2c3cc4c(cc3[C@H](O)[C@H]3COC(=O)[C@H]23)OCO4)cc(OC)c1OC | 11%
26 | Oc1cc(Cl)ccc1Oc1ccc(Cl)cc1Cl | 6.59%
27 | CNC(=O)c1ccc(N2C(=S)N(c3ccc(C#N)c(C(F)(F)F)c3)C(=O)C23CCC3)cc1F | 36.9%
28 | C[C@@H]1[C@@H](C(=O)C[C@H]2O[C@@H]3O[C@]4(C)CC[C@@H]5[C@H](C)CC[C@@H]([C@H]2C)[C@@]35OO4)O[C@@H]2O[C@]3(C)CC[C@H]4[C@H](C)CC[C@@H]1[C@@]24OO3 | 20.5%
29 | COc1ccc(C(=O)c2c(C)n(CCN3CCOCC3)c3ccccc23)cc1 | 90.6%
30 | C[C@@H]1[C@@H](CC(C[C@H]2O[C@@H]3O[C@]4(C)CC[C@@H]5[C@H](C)CC[C@@H]([C@H]2C)[C@@]35OO4)C[S+](=O)([O-])c2ccc(COC(=O)N(C)C)cc2)O[C@@H]2O[C@]3(C)CC[C@H]4[C@H](C)CC[C@@H]1[C@@]24OO3 (some centres undefined) | 25.5%
31 | CC1=C2C[C@@H]3[C@@H](CC=C4C[C@@H](O)CC[C@@]43C)[C@@H]2CC[C@]12O[C@H]1C[C@H](C)CN[C@H]1[C@H]2C | 61.1%
32 | CNC(=O)N1N=C(c2ccc(N)cc2)c2cc3c(cc2CC1C)OCO3 (centres undefined) | 269%
33 | Cn1c(CCCC(=O)O)nc2cc(N(CCCl)CCCl)ccc21 | 97.1%
34 | CN(C)CCN(C)CCc1ccc(Cl)c(Cl)c1 | 50%

Reference: PubChem BioAssay (NCATS)
